Screening data: PubChem, National Center for Advancing Translational Sciences (NCATS)
IL-1B inflam inh = inflammasome signaling inhibition, IL-1 beta readout. THP-1 LPS/ATP IL-1B secretion, AlphaLISA, 16 h; stronger effect = lower value. activity change, % at 57.5 µM. actives 4.7% (n = 360,000). AID 743279; in the data active means activity change below about -50%; inconclusive means mostly about -30% to -49%
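Secreted IL-1B measured by AlphaLISA bead assay after 16 h compound exposure of THP-1 cells; compounds (final up to 57.5 uM) added 1 h before LPS (250 ng/mL) and ATP (1.25 mM) stimulation; lower signal means less secretion.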
TDP1 cell noCPT = qHTS for Inhibitors of human tyrosyl-DNA phosphodiesterase 1 (TDP1): qHTS in cells in absence of CPT | DT40 Tdp1-/- hTDP1 cells, no CPT, ATP luminescence, 48 h | Potency, µM (highest dose often 46.2 µM), inactives show at the highest dose activity change, negative = growth inhibition, hits mostly inhibitors | actives 15% (n = 420,000) | AID 686978, 2013; further: potency means the concentration at half of the fitted maximal effect; nearly all actives have a fitted effect of over 55% in size
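No-CPT arm: Tdp1-/-;hTDP1 DT40 cells (400/well) plus compounds, incubated ≥48 hr at 37 °C. Readout CellTiter-Glo luminescence.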
HT1080-NT tox = kills 2HG-producing HT-1080-NT fibrosarcoma cells | HT-1080-NT fibrosarcoma viability, CellTiter-Glo ATP luminescence, 48 h | Potency, µM (series often up to 46.1 µM), for the others: top-dose activity, negative = less viability, most hits filed as cytotoxic | actives 1.6% (n = 360,000) | AID 686970;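 further: NT is the 2HG producing partner of a matched IDH1 knockdown line; potency means the concentration at half of the fitted maximal effect; 0% = DMSO-treated cells and -100% = media-only wells without cells; nearly all actives have a fitted effect of over 55% in size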
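HT-1080-NT fibrosarcoma cells (2HG-overproducing), 750 cells/well in RPMI with 5% FBS, dosed after 2 h and incubated 48 h at 37C. CellTiter-Glo luminescence normalized to DMSO and no-cell wells; concentration-response curves fitted and classed.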
HT1080 IDH1KD tx = toxicity to HT-1080 IDH1 knockdown cells (counter line); HT-1080 IDH1 knockdown viability, ATP luminescence, 48 h; Potency, µM (highest dose often 46.1 µM), for the others: at the top dose activity, negative = toxicity, usual class: cytotoxic; actives 2% (n = 360,000); AID 686971;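 further: potency means the concentration at half of the fitted maximal effect; 0% = DMSO wells and -100% = cell-free medium wells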
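Cytotoxicity counter-line: IDH1KD HT-1080, 48 h, CellTiter-Glo. Curves classed by r2, magnitude and activity.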
TDP1 cell CPT = growth inhibition of DT40 Tdp1-/-;hTDP1 cells with camptothecin (screen for TDP1 inhibitors) | chicken DT40 Tdp1-/-;hTDP1 cells + 20 nM CPT, ATP luminescence, 48 h | Potency, µM (top dose mostly 46.2 µM), for the others: at the highest dose activity change, negative = growth inhibition, hits mostly inhibitors | actives 12% (n = 420,000) | AID 686979; further: potency means the concentration at half of the fitted maximal effect; nearly all actives have a fitted effect of over 55% in size
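Chicken DT40 Tdp1-/- cells complemented with human TDP1, 400 cells/well, exposed to compounds plus 20 nM camptothecin for at least 48 h at 37 C; viability read as ATP content by CellTiter-Glo luminescence.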
An asterisk follows results filed as active; ? = inconclusive; / = not tested or not shown; [ ] = dose if it differs, or a comment. Shown are actives, neighbours in structure and some others; about 19% of the full set was active somewhere. Unless noted, the call rests on the fitted dose curve; in most records, active means well fitted curve in the direction sought with a large enough effect; inconclusive means small, poorly fitted or top-dose-only effect, or another doubt; inactive means no such curve, though single readings can be large; an effect the other way counts as inactive or inconclusive. Unless noted, on the % scale 0 is the no-effect control and ±100 the full control effect.

SMILES | IL-1B inflam inh | TDP1 cell noCPT | HT1080-NT tox | HT1080 IDH1KD tx | TDP1 cell CPT
Cc1ncc2c(c1CNC(=O)c1cncs1)CCN(C(=O)c1csc(-c3cccs3)n1)C2 | / | -14.1% | / | / | 4.5%[9.04 µM]
CC(=O)N1CCN(C(=O)c2ccc(Cl)c(S(=O)(=O)N3CCc4ccccc43)c2)CC1 | 26.8 | ? | -5.9% | 2.8% | -26.9%
COc1ccc2nc(SC(C)C(=O)NC3CCCC3)[nH]c2c1 (stereo not drawn) | 6.4 | -28.7% | -17.4% | -9.7% | ?
CCOC(=O)c1c(NC(=O)CSC2=NN3CCCC(=O)N=C3S2)sc2c1CCCCC2 | 0.0 | ? | -11.6% | -1.0% | 20.6µM*
Cc1cc([N+](=O)[O-])ccc1NCc1cccc2ccccc12 | -65.6* | 15.8µM* | ? | -0.8% | ?
Cc1cc(C)cc(NC(=O)CSc2nnc(CNC(=O)c3ccco3)o2)c1 | 9.0 | -10.0% | 5.1% | 9.6% | -19.7%
CC(=O)c1c(COC(=O)c2ccncc2)nc2ccccc2[n+]1[O-] | 0.5 | -26.5% | 8.3% | 14.4% | 29.6%
Cc1ccc(CN2CCCC(C(=O)N3CCCC3)C2)cc1 (stereo not drawn) | 27.5 | -9.2% | 14.7% | 18.1% | 8.5%
CO | / | -3.0% | / | / | 5.3%
Cn1cccc1C(=O)NCCc1ccc(Cl)cc1 | -12.2 | 22.9% | 16.7% | 1.5% | -13.5%
CCC(C)NC(=O)c1ccc2c(c1)N(Cc1ccccc1)C(=O)CS2 (stereo not drawn) | -6.9 | ? | -3.8% | -4.0% | ?
CC(C)C[C@H]1CN([C@@H](Cc2ccc(O)cc2)CN2CCC[C@H]2CN2C(=O)C(=O)NC[C@@H]2Cc2ccccc2)C(=O)C(=O)N1CC1CCCCCC1 | -81.9* | ? | -1.5% | -6.3% | ?
CCOc1ccc(C(=O)c2cn(CC(=O)Nc3cc(OC)cc(OC)c3)c3ccc(F)cc3c2=O)cc1 | / | 20.6µM* | / | / | ?
COC(=O)c1cc(-c2ccc(Cl)cc2)n[nH]1 | -1.4 | -26.1% | 14.1% | 9.3% | ?
CSc1ccc(Cn2c(C)c(C(=O)NCc3ccc(F)cc3)sc2=O)cc1 | ? | ? | -16.0% | -20.3% | 23.1µM*
CN1CCN(c2ccc(CNS(=O)(=O)c3ccsc3)cc2)CC1 | 7.7 | ? | 15.6% | 9.3% | -12.6%
Cn1c(C2CCCN2C(=O)OC(C)(C)C)n[nH]c1=S (stereo not drawn) | 0.0 | 1.7% | 0.2% | -13.6% | -1.9%
CN1OC[C@@H]2CN(Cc3ccccc3)[C@H](c3cccc(Oc4ccccc4)c3)C[C@@H]21 | -8.9 | 23.1µM* | -3.8% | -17.6% | 25.9µM*
O=c1[nH]c(CSc2nc3ccccc3s2)nc2ccccc12 | 65.0 | 1.8% | -14.9% | -10.5% | -22.1%
CCOc1ccc(CCNC(=O)c2nnc(Cc3cc(OC)c(OC)c(OC)c3)o2)cc1OCC | / | ? | / | / | 20.6µM*
CC(=O)N1c2ccc(S(=O)(=O)N3CCC(C(=O)NCc4ccccc4)CC3)cc2CC1C (stereo not drawn) | 14.5 | -18.9% | 0.8% | 4.4% | ?
CCOC(=S)SCC(=O)N1CCc2ccccc2C1C1C(=O)CCCC1=O (stereo not drawn) | -5.1 | 0.2% | 1.4% | -7.2% | -32.7%
O=C(CN1CCN(CC(=O)Nc2ccccc2Cl)CC1)NCC1(N2CCCCC2)CCCCC1 | -7.9 | 20.6µM* | -6.4% | 8.4% | ?
Cc1noc(C)c1-c1ccc(C(=O)NCc2ccccc2)c2occc12 | ? | ? | -7.7% | -24.9% | ?
O=C(NCCc1ccccc1)c1ccc(Cl)c(S(=O)(=O)N2CCOCC2)c1 | -23.3 | -29.5% | -29.3% | -2.6% | ?
SMILES | IL-1B inflam inh | TDP1 cell noCPT | HT1080-NT tox | HT1080 IDH1KD tx | TDP1 cell CPT
Cc1ccc(-n2ncc(C(=O)N3CCN(C4CCCCC4)CC3)c2C2CCN(C(=O)OC(C)(C)C)CC2)cc1C | / | 7.31µM* | / | / | 8.2µM*
O=c1[nH]c(C2CCN(S(=O)(=O)c3cccc(C(F)(F)F)c3)CC2)nc2c1nnn2Cc1cccc(F)c1 | -68.4* | 20.6µM* | 20.6µM* | 20.6µM* | 18.4µM*
Cc1noc(C)c1S(=O)(=O)N(CC(=O)NC1CCCC1)c1ccc(C(C)C)cc1 | 2.6 | -17.5% | 0.0% | -0.8% | -14.4%
COc1cc(OC)cc(C(=O)NC(=S)NNC(=O)c2cnccn2)c1 | 37.4 | 5.17µM* | -10.5% | ? | 5.8µM*
CC1CCC(NC(=O)CC(C)(C)Cc2nc3ccccc3c(=O)[nH]2)CC1 (stereo not drawn) | -56.0* | 23.1µM* | ? | ? | 16.4µM*
CCc1ccc(NC(=S)N(Cc2ccccc2)Cc2ccccn2)cc1 | -60.1* | 4.61µM* | ? | ? | 11.6µM*
CCn1c(=NC(=O)CS(=O)(=O)c2ccc(F)cc2)sc2cccc(OC)c21 | -13.4 | 18.4µM* | -3.8% | -12.6% | 14.6µM*
CCOc1ccc(-c2nc3c(s2)CCc2onc(-c4ccc(OC)cc4)c2-3)cc1 | 24.6 | ? | 12.0% | 0.0% | -16.4%
COc1ccccc1Nc1nc2nonc2[nH]c1=O | 4.0 | -1.2% | -18.6% | -1.1% | 18.6%
O=C(N1CCN(c2ccccn2)CC1)C(Cl)(Cl)Cl | 14.6 | -17.0% | 10.3% | 8.2% | 5.3%
COc1cccc(-n2cc(C(=O)Nc3cccc(C(F)(F)F)c3)c3ccccc3c2=O)c1 | / | ? | / | / | 16.4µM*
CCOC(=O)c1cc[nH]c1C | -7.1 | 16.4% | 7.0% | -1.2% | -3.3%
Cc1ccc(NC(=O)CN(C)S(=O)(=O)c2cccc3cccnc23)cc1F | -6.6 | ? | -2.9% | 0.9% | ?
COc1ccc(NC(=O)C(=O)NCc2ccncc2)c(OC)c1 | -25.8 | -10.5% | 18.8% | 14.9% | -11.4%
Cc1ccc2c(c1)C=CC(C)N2C(=O)c1ccccc1 (stereo not drawn) | 40.6 | 16.4µM* | -17.1% | -21.4% | ?
COc1cc(/C=N/Nc2nc(C)nc3c2cnn3-c2ccccc2)ccc1O | -99.7* | 2.91µM* | ? | ? | 2.91µM*
Cc1ccc(OCCC(=O)OCC(=O)NC(=O)NC2CCCC2)cc1 | -10.2 | ? | -5.6% | -9.2% | ?
CCc1ccc2c(c1)c(=O)c(S(=O)(=O)c1ccccc1)cn2CC(=O)Nc1cc(C)ccc1C | / | -0.3% | / | / | 16.3%
O=C1/C(=C\c2ccc(Cl)c(Cl)c2)CN(C(=O)CCN2CCOCC2)C/C1=C/c1ccc(Cl)c(Cl)c1 | -100.8* | 0.82µM* | 5.17µM* | 5.17µM* | 0.581µM*
Nc1nc(CN2CCCCC2)cs1 | 0.0 | -4.4% | 21.2% | 14.0% | -2.2%
COc1ccc(/C=N/NC(=O)c2nnn(-c3nonc3N)c2C)cc1OC | -3.7 | -8.8% | 18.8% | 16.0% | ?
